Assay [1] is described as follows: viability loss in pontine glioma line – cell-based, SU-DIPG-XXV, MIPE5.0, CellTiter-Glo, qHTS, dose response (AID 1347065; cut-off not given, nearly all actives have AC50 up to about 26 µM;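 further: cells exposed to compound for 48 hours before ATP readout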). To be noted: CellTiter-Glo ATP luminescence. Background: In ATP-based viability assays light output follows the ATP content of the culture.
The nature of assay [2]: JHH-DIPG-1 glioma cell viability, MIPE5.0 library, CellTiter-Glo luminescence, qHTS (AID 1347067; cut-off not given, nearly all actives have AC50 up to about 26 µM;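 further: cells exposed to compound for 48 hours before readout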). The note with it: JHH-DIPG-1 glioma viability, CellTiter-Glo ATP luminescence.
Assay [3] can be described thus: SU-DIPG-XXV glioma cell viability, MIPE5.0 library, qHTS (AID 1347068; cut-off not given, nearly all actives have IC50 up to about 30 µM).
Assay [4] is described as follows: sensitizers of A549 cells to miR-34 induction, primary screen, imaging, A549 dox-inducible miR-34, nuclei and caspase counts (AID 1347080;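 active means compounds whose cell count with miR-34 switched on is under 0.7 times the count with it off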). The note with it: A549 miR-34 inducible, Hoechst nuclei count, 48 h.
Assay [5] can be described thus: modifiers of HSF1 nuclear foci, imaging, Selleck Cancer Library (AID 1347162; in the data active means plate-normalised HSF1 focus index below about 0.46). The note with it: human cells, at 10 µM; SSMD: measured here: HSF1 foci SSMD mean; cell count: measured here: cell number; plate-normalised HSF1 focus index: stronger effect = lower value.
A short description of assay [6]: survival rescue of mitochondrial mutant cells in low glucose, primary screen, MELAS cybrids, Rieske KO mouse fibroblasts, CellTiter-Glo (AID 1508586;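 active means mean z-score across replicates of 1.96 or higher in either the MELAS or the Rieske mutant cell line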;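 further: z relative to plate mean and SD of compound and empty wells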).
A short description of assay [7]: ovarian cancer cell viability with rucaparib, profiling panel, oncology-focused library, rucaparib conditional (AID 1508598). The note with it: patient-derived ovarian cancer cells, CellTiter-Glo viability, 144 h, stronger effect = lower value.

The structures appear in SMILES notation. Inconclusive results are not listed. The source made the active and inactive calls.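 How the source made its calls, unless noted: active means normalized viability below 100% at a tested concentration; inactive means the rest.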

A word on the AC50: it is the concentration at which the activity in the assay is half-maximal. In general, viability refers to a read-out of living cells in per cent, often relative to untreated cells.

In the case of `O=C(Nc1ccc(OC(F)(F)F)cc1)c1sccc1NCc1ccnc2ccccc12`, the AC50 was 16.6 µM (active) in assay [1] and 5.9 µM (active) in assay [2]. Also, the compound was called inactive in assay [3]. Moreover, the fold change is 0.889 (inactive) in assay [4] (stronger effect = lower value, cell number ratio, induced over uninduced) and 1.05 in assay [4] (measured here: relative caspase fold change +Dox/-Dox). The cell count in assay [4] (measured here: total cells with miR-34 induction, stronger effect = lower value) was determined as 4270; in assay [4] (measured here: total cells without miR-34 induction), 4800; in assay [5] it was 7420. The compound further showed an SSMD in assay [5] of 2.93. Further, the plate-normalised HSF1 focus index in assay [5] was 1.18 (inactive). The z-score was -0.433 (inactive) in assay [6] (MELAS cybrid survival, CellTiter-Glo 48 h, stronger effect = higher value) and 0.766 in assay [6] (Rieske KO mouse fibroblast survival, CellTiter-Glo 72 h). Further, the viability was 104% (inactive) in assay [7] (at 0.000305 µM, OCI-C5x cells, with rucaparib 10 µM, 100% = cells with rucaparib alone); 102% (inactive) in assay [7] (at 0.000305 µM, OCI-C5x cells, without rucaparib); 79.8% (active) in assay [7] (at 0.000305 µM, OCI-P5x cells, with rucaparib 20 µM, 100% = cells with rucaparib alone); 88.5% (active) in assay [7] (at 0.000305 µM, OCI-P5x cells, without rucaparib); 108% (inactive) in assay [7] (at 0.00122 µM, OCI-C5x cells, with rucaparib 10 µM, 100% = cells with rucaparib alone); 110% (inactive) in assay [7] (at 0.00122 µM, OCI-C5x cells, without rucaparib). For the same compound, the viability in assay [7] (at 0.00122 µM, OCI-P5x cells, with rucaparib 20 µM, 100% = cells with rucaparib alone) is 76.7% (active); in assay [7] (at 0.00122 µM, OCI-P5x cells, without rucaparib) it was 81.1% (active); in assay [7] (at 0.00488 µM, OCI-C5x cells, with rucaparib 10 µM, 100% = cells with rucaparib alone) it was 98.6% (active); in assay [7] (at 0.00488 µM, OCI-C5x cells, without rucaparib), 105% (inactive); in assay [7] (at 0.00488 µM, OCI-P5x cells, with rucaparib 20 µM, 100% = cells with rucaparib alone), 79.8% (active); in assay [7] (at 0.00488 µM, OCI-P5x cells, without rucaparib), 79.7% (active). The viability in assay [7] (at 0.0195 µM, OCI-C5x cells, with rucaparib 10 µM, 100% = cells with rucaparib alone) was 108% (inactive); in assay [7] (at 0.0195 µM, OCI-C5x cells, without rucaparib), 113% (inactive); in assay [7] (at 0.0195 µM, OCI-P5x cells, with rucaparib 20 µM, 100% = cells with rucaparib alone), 81% (active); in assay [7] (at 0.0195 µM, OCI-P5x cells, without rucaparib), 79% (active); in assay [7] (at 0.0781 µM, OCI-C5x cells, with rucaparib 10 µM, 100% = cells with rucaparib alone) it was 108% (inactive); in assay [7] (at 0.0781 µM, OCI-C5x cells, without rucaparib), 113% (inactive). Also, the viability in assay [7] (at 0.0781 µM, OCI-P5x cells, with rucaparib 20 µM, 100% = cells with rucaparib alone) was 111% (inactive); in assay [7] (at 0.0781 µM, OCI-P5x cells, without rucaparib) it was 108% (inactive); in assay [7] (at 0.313 µM, OCI-C5x cells, with rucaparib 10 µM, 100% = cells with rucaparib alone) it was 98.2% (active); in assay [7] (at 0.313 µM, OCI-C5x cells, without rucaparib) it was 110% (inactive); in assay [7] (at 0.313 µM, OCI-P5x cells, with rucaparib 20 µM, 100% = cells with rucaparib alone), 107% (inactive); in assay [7] (at 0.313 µM, OCI-P5x cells, without rucaparib), 110% (inactive). Moreover, the viability in assay [7] (at 1.25 µM, OCI-C5x cells, with rucaparib 10 µM, 100% = cells with rucaparib alone) was 94.5% (active); in assay [7] (at 1.25 µM, OCI-C5x cells, without rucaparib), 107% (inactive); in assay [7] (at 1.25 µM, OCI-P5x cells, with rucaparib 20 µM, 100% = cells with rucaparib alone) it was 103% (inactive); in assay [7] (at 1.25 µM, OCI-P5x cells, without rucaparib), 112% (inactive); in assay [7] (at 5 µM, OCI-C5x cells, with rucaparib 10 µM, 100% = cells with rucaparib alone), 89.4% (active); in assay [7] (at 5 µM, OCI-C5x cells, without rucaparib) it was 117% (inactive). Besides, the viability was 77.3% (active) in assay [7] (at 5 µM, OCI-P5x cells, with rucaparib 20 µM, 100% = cells with rucaparib alone) and 54.8% (active) in assay [7] (at 5 µM, OCI-P5x cells, without rucaparib).
For the compound `COc1ccccc1C(=O)Nc1cc2c(cc1N1CCCCC1)n(C)c(=O)n2C`, in assay [1], the AC50 is 18.6 µM (active). The compound was classed as inactive in assay [3].
The like results for `C[C@H](NC(=O)c1c(N)nn2cccnc12)c1cc2cccc(C#Cc3cnn(C)c3)c2c(=O)n1-c1ccccc1` were, in that order, 12.9 µM (active) and “inactive”.
Turning to `O=C(NCCCNC(=O)c1ccc[nH]c1=O)c1cc(-c2ccccc2)on1`, the compound was classed as inactive in assay [1] and in assay [3]. The AC50 in assay [2] was 14.8 µM (active).

(Values after PubChem BioAssay.)
